In PubChem BioAssay:
Activity calls are given as the source filed them.

Tests used:
[1] = binders of probe aFSTL3 on microarray, primary screen, stem cell growth factor project, biochemical, small-molecule microarray, fluorescence 635/667 (AID 1064); conditions: higher = more signal;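 further: measures binding of the biotinylated anti-FSTL3 antibody to printed compounds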
[2] = binders from COS7 lysate, DM2A8 probe, primary screen, torsin A project, cell lysate, small-molecule microarray, fluorescence 635/667 (AID 1065); conditions: higher = more signal, COS7 lysate expressing mutant human TOR1A
[3] = binders of probe aFGF2 on microarray, primary screen, stem cell growth factor project, biochemical, small-molecule microarray, fluorescence 635/667 (AID 1067); conditions: higher = more signal;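 further: measures binding of biotinylated aFGF2 protein to printed compounds on slides; z-score merges feature fluorescence and signal-to-noise across triplicate slides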
[4] = binders of probe aFGF10 on microarray, primary screen, stem cell growth factor project, biochemical, small-molecule microarray, fluorescence 635/667 (AID 1071); conditions: higher = more signal;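 further: score merges 667 nm spot intensity and signal to noise from triplicate slides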
[5] = target: Neurogenic locus notch homolog protein 2 (Homo sapiens) (UniProt Q04721); assay: Notch2 binders on small-molecule microarrays, primary screen, biochemical, small-molecule microarray, 635 nm fluorescence, stem cell growth factors (AID 1073); conditions: Notch2 binding, higher = more signal
Chain of Neurogenic locus notch homolog protein 2 (Homo sapiens) (Q04721 whole entry, looked up, canonical isoform): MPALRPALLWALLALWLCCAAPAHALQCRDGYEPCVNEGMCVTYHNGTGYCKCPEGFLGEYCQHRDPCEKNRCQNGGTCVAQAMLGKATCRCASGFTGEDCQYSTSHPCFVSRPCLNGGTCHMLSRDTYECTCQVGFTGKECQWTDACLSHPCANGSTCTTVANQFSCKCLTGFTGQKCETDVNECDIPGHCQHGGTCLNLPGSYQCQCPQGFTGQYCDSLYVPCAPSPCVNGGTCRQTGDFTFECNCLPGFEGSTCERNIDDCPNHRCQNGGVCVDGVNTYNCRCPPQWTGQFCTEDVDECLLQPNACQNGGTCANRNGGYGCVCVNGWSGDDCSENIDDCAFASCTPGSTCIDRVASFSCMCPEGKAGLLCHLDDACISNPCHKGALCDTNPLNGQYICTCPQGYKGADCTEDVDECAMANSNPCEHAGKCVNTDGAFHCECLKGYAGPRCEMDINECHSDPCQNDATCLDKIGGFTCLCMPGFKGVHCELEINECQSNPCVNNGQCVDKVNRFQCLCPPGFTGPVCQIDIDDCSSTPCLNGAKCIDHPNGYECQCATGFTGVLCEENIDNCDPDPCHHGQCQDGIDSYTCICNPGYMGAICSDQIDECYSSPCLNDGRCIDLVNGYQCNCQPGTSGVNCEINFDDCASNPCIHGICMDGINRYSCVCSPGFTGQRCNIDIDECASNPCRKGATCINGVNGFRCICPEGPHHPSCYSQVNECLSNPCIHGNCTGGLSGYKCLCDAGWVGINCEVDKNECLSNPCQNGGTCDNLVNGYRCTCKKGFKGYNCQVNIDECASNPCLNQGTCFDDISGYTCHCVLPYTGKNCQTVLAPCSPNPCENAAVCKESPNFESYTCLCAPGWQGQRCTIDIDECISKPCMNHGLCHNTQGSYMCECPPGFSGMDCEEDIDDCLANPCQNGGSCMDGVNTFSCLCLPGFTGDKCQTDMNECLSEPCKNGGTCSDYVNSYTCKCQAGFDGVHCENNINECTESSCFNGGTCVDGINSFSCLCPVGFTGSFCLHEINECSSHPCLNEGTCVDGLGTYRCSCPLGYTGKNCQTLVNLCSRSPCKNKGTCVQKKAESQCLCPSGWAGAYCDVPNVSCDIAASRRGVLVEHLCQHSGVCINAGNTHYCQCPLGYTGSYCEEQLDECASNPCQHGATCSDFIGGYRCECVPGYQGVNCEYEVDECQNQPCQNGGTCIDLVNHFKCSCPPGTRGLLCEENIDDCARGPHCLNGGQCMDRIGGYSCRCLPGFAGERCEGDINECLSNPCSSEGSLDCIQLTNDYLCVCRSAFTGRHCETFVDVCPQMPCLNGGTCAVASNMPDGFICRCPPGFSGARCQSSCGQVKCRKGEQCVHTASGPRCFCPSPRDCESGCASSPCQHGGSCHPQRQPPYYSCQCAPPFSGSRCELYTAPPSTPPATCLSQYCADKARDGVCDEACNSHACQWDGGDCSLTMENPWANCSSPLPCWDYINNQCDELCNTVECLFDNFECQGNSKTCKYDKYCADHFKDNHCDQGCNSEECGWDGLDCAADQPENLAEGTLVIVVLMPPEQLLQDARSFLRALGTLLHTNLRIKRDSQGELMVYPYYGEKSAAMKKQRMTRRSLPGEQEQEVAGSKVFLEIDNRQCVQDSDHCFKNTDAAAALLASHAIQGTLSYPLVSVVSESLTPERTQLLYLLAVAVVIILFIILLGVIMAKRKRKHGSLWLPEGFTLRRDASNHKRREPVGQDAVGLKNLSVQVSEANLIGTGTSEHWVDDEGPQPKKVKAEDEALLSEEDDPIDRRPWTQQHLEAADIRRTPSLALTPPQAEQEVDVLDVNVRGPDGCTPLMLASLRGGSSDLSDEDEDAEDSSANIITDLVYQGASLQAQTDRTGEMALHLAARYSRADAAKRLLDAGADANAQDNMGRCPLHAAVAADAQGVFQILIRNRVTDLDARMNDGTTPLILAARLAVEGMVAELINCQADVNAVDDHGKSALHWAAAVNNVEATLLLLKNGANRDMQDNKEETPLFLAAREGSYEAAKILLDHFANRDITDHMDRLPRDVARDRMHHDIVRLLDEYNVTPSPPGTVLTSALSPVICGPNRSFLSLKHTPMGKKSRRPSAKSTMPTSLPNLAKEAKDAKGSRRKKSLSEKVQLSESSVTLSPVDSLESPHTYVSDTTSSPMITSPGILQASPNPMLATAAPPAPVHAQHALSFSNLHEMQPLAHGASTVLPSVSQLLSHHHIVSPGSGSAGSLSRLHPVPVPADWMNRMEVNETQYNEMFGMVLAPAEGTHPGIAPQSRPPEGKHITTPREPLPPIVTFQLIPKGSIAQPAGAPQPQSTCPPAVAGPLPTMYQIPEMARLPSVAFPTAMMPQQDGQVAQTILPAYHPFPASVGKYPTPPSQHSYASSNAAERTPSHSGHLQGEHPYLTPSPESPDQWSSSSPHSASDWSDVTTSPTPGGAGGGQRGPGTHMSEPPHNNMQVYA

[6] = target: Pro-neuregulin-1, membrane-bound isoform (Homo sapiens) (UniProt Q02297); assay: NRG1 binders on small-molecule microarrays, primary screen, psychiatric disease protein project, biochemical, small-molecule microarray, fluorescence 635/667 (AID 1075); conditions: NRG1 binding, 635 nm fluorescence, higher = more signal;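 further: score combines 667 nm spot fluorescence with signal to noise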
Chain of Pro-neuregulin-1, membrane-bound isoform (Homo sapiens) (Q02297 whole entry, looked up, the tested form may be a part, canonical isoform): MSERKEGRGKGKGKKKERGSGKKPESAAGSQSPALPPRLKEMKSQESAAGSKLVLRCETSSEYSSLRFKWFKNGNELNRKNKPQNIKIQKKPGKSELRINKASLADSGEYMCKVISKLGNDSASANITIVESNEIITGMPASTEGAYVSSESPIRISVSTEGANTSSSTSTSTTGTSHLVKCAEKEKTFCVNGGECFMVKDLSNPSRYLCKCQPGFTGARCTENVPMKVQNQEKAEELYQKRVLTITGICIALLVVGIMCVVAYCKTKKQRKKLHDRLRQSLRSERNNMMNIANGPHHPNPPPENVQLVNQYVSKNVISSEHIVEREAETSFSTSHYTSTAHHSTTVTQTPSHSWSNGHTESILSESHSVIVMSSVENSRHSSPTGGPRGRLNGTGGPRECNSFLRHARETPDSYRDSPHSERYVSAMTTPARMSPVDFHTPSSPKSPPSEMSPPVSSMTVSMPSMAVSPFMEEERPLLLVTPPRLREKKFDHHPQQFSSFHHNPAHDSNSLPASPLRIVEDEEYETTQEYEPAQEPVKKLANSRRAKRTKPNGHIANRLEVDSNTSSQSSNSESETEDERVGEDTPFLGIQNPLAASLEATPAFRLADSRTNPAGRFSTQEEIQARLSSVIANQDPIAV

[7] = test system: Neuregulin-1 EGF-like domain; assay: binders of neuregulin-1 EGF-like domain, primary screen, biochemical, small-molecule microarray, 635 nm fluorescence (AID 1081); conditions: small-molecule microarray binding, higher = more signal;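 further: binding of the protein to compounds printed on small-molecule microarray slides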
[8] = FRG1 promoter luciferase signal modulators, primary screen, FRG1 inhibition for FSHD, cell-based, C2C12 myotubes, firefly/Renilla luciferase, luminescence (AID 1084); conditions: higher = more signal, called active from +8 up or from −8 down
[9] = binders of probe aFST on microarray, primary screen, stem cell growth factor project, biochemical, small-molecule microarray, fluorescence 635/667 (AID 1086); conditions: higher = more signal;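 further: score merges 667 nm fluorescence with signal-to-noise of each printed compound spot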
[10] = binders of probe aHhip on microarray, primary screen, stem cell growth factor project, biochemical, small-molecule microarray, fluorescence 635/667 (AID 1087); conditions: higher = more signal;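 further: score merges spot fluorescence at 667nm with spot signal to noise ratio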

SMILES	composite z-score [1]	composite z-score [2]	composite z-score [3]	composite z-score [4]	composite z-score [5]	composite z-score [6]	composite z-score [7]	z-score [8]	composite z-score [9]	composite z-score [10]
CC(C)(C)OC(=O)CC[C@]1(C(=O)NCC(O)CO)N=C(c2ccc(OCCCO)cc2)O[C@H]1c1ccccc1N=[N+]=[N-] (stereo not given in full)	0.929	1.34	0.171	0.53	1.02	1.58	1.17	3.99 (inactive)	0.967	-0.189
COCCOC(=O)N1C(=O)[C@@]2(c3ccccc31)[C@H](C(=O)N1CCN(c3ncccn3)CC1)[C@H]1C(=O)O[C@H](c3ccccc3)[C@H](c3ccccc3)N1[C@@H]2c1ccccc1OCCO	-0.287	0.514	0.168	0.7	0.827	0.111	1.13	-1.12 (inactive)	0.244	-0.0919
C=CCC(OC(C)=O)[C@@H]1[C@@H](N(Cc2ccc(-c3ccccc3)cc2)C(=O)c2cccc3ccccc23)c2cc(OCCCO)ccc2N1C(=O)Cc1ccc(OC)cc1 (stereo not given in full)	0.0714	-0.205	-0.108	-0.234	-0.559	-0.229	-0.757	-0.72 (inactive)	0.165	3.52
C[C@@H]1NC(=O)C([C@@H](C)OCc2ccccc2)NC(=O)[C@@]23C(=O)N[C@@H](Cc4ccccc4)C2[C@H](C)[C@@]2(C)O[C@H]2C3/C=C/C/C=C\CNC1=O (stereo not given in full)	-0.439	-0.328	-0.0578	0.341	-0.0879	0.671	0.503	-0.116 (inactive)	-0.502	-0.236
COc1ccc(C(O)C2C=CC3C(=O)NC(=O)C3N2Nc2ccc(Cl)cc2Cl)c2ccccc12 (stereo not given)	0.877	0.433	-0.106	0.273	1.02	0.999	1.04	-0.0308 (inactive)	0.951	-0.216
CN1C(=O)[C@@H]2[C@@H](CC(COc3ccccc3)=C3[C@@H](CCc4ccccc4)OB(O)C[C@@H]32)C1=O	-0.124	0.275	-0.0415	0.121	0.371	0.445	0.56	-0.799 (inactive)	0.0157	-0.0994
COc1cc(CO)cc(I)c1O[C@H]1C=C(C(=O)NCCO)C[C@@H]2O[C@H]12	0.167	0.622	-0.111	0.251	0.864	0.366	1.46	-1.44 (inactive)	0.164	-0.199
O=C1O[C@H](Cc2ccccc2)[C@@H]2[C@H]3C=CCCC=C3CN2[C@H]1Cc1ccc(O)cc1	-0.117	-0.0933	-0.0692	-0.026	-0.562	-0.465	0.0706	0.0201 (inactive)	0.142	0.0976
COC(=O)[C@H](Cc1ccccc1)N1CC2=CCCC=C[C@@H]2[C@H]1[C@H](O)Cc1ccccc1	-0.22	0.0803	-0.103	0.311	-0.0146	0.112	0.667	0.569 (inactive)	0.0599	-0.0427
NCCCCCCNC(=O)[C@@H]1C[C@@H]2C(=O)N3CCC[C@H]3C(=O)N2[C@@H]1c1cccc(OCCO)c1	1.14	0.957	-0.0347	0.361	0.0828	1.58	1.36	1.52 (inactive)	0.492	0.249
O=C1c2ccccc2[C@@]2(Cc3ccccc3N(Cc3ccccc3)C2=O)[C@H](c2ccc(CO)cc2)N1Cc1ccccc1Cl	0.209	-0.337	-0.0934	-0.127	-1.04	-0.579	-1.13	1.13 (inactive)	-0.164	-0.0541
CCCNC(=O)[C@@]1(Sc2ccc(C)cc2)CC(=O)N(Cc2ccccc2Cl)[C@@H]1c1ccc(CO)cc1I	0.746	-1.23	-0.127	-0.391	-1.13	1.4	0.895	-1.6 (inactive)	0.0493	0.106
CC=CC(O)C1C=CC2C(=O)NC(=O)C2N1Nc1ccc(Cl)cc1Cl (stereo not given)	0.389	0.453	-0.0074	0.647	0.662	1.01	0.669	0.035 (inactive)	0.114	-0.0645
C=C(CCCC)C(=O)CC[C@@H](OC(=O)c1ccccc1-c1ccccc1C(=O)O)c1ccccc1OCCO	-0.173	0.222	-0.0566	0.803	-0.0697	-0.0918	0.0551	-0.39 (inactive)	-0.501	0.0373
COCC(=C=CC[C@H](O)c1ccccc1OCCO)C[C@H](O)COCc1ccccc1	-0.287	0.584	-0.0004	1.3	0.41	1.22	0.571	0.291 (inactive)	0.092	0.107
Cc1ccc(S[C@]2(C(=O)NC3CC3)CC(=O)N(C(C)C)[C@@H]2c2ccc(CO)cc2I)cc1	-0.113	0.38	-0.0234	0.0084	-0.372	1.89	1.07	-0.0443 (inactive)	0.933	-0.318
COCCOC(=O)N1C(=O)[C@@]2(c3cc(C#CCC(C(=O)OC)C(=O)OC)ccc31)[C@H](C(=O)Nc1nc3ccccc3s1)[C@H]1C(=O)O[C@H](c3ccccc3)[C@H](c3ccccc3)N1[C@@H]2c1ccc(O)cc1	-0.566	0.304	0.412	0.742	1.45	0.158	1.3	0.203 (inactive)	0.805	0.314
C=CCNC(=O)[C@H]1[C@@H]2C(=O)O[C@@H](c3ccccc3)[C@@H](c3ccccc3)N2[C@@H](c2ccccc2OCCO)[C@]12C(=O)N(C(=O)OCCOC)c1ccc(C#Cc3ccc(OC)cc3)cc12	0.0122	0.633	0.0074	0.668	0.615	1.33	1.21	1.34 (inactive)	0.101	-0.0645
COc1ccccc1CN1C(=O)c2ccccc2[C@](Cc2ccccc2I)(C(=O)NCC(C)C)[C@@H]1c1ccc(CO)cc1	1.21	0.204	-0.0049	-0.452	-0.396	1.2	1.15	-2.55 (inactive)	0.0126	0.142
C=CCN1C(=O)[C@]2(O[C@H](CCn3cc([C@H](O)c4ccccc4)nn3)[C@@H]([Si](C)(C)c3ccc(OC)cc3)[C@@H]2C)c2cc(NC(=O)c3ccc(OC)cc3)ccc21	-0.255	0.39	-0.112	0.141	0.603	0.0976	0.519	-2.62 (inactive)	0.0019	0.0722
CCCCC(O)C1C=CC2C(=O)N(c3ccccc3)C(=O)C2N1Nc1ccc([N+](=O)[O-])cc1 (stereo not given)	0.108	0.0331	-0.0004	0.531	1.06	1.58	1.35	0.456 (inactive)	1.27	-0.154
O=C1O[C@H](c2ccccc2)[C@H](c2ccccc2)N2[C@H]1[C@@H](C(=O)N1CCN(c3ncccn3)CC1)[C@]1(C(=O)Nc3ccc(C#CCCO)cc31)[C@H]2c1ccc(O)cc1	-0.153	-0.162	0.0033	0.597	1.01	1.71	0.979	1.34 (inactive)	0.0354	0.0373
CC(C)[Si](C#CCCc1ccccc1)(O[C@H](c1ccccc1)c1cn(Cc2ccccc2)nn1)C(C)C	-0.454	-0.137	-0.116	0.529	0.186	0.215	1.12	0.0497 (inactive)	0.584	0.0401
CC(C)=CCCC=C(C)C(O)C1C=CC2C(=O)N(c3ccccc3)C(=O)C2N1Nc1ccc(C#N)cc1 (stereo not given)	0.314	0.146	0.126	0.178	1.51	1.93	1.23	-1.36 (inactive)	0.257	-0.382
COc1ccc([Si](C)(C)[C@H]2[C@H](CCO)O[C@@]3(C(=O)N(Cc4ccc(NC(=O)[C@H](C)O)cc4)c4ccccc43)[C@@H]2C)cc1	-0.184	0.485	-0.0508	0.663	1.19	1.54	1.19	-4.06 (inactive)	0.292	0.0401
C=CCOC(=O)[C@H]1[C@@H]2C(=O)O[C@@H](c3ccccc3)[C@@H](c3ccccc3)N2[C@@H](c2ccc(OCCOC(=O)[C@H]3C[C@H]4C(=O)N[C@@H](CC(C)C)C(=O)N4[C@H]3c3ccc(O)cc3)cc2)[C@]12C(=O)Nc1ccccc12	-0.109	1.34	-0.079	0.868	1.46	1.45	1.43	-0.0648 (inactive)	0.174	0.213
COC(=O)[C@@]1(Cc2ccccc2)N=C(c2ccc(OCCCO)cc2)O[C@H]1c1ccccc1CN=[N+]=[N-]	0.261	0.0296	-0.0529	0.0585	0.33	1.02	0.666	-2.6 (inactive)	0.226	-0.41
COCCCNC(=O)[C@@]1(CCS(=O)(=O)c2ccccc2)COC(c2ccc(OCCCO)cc2)=N1	1.79	1.68	0.0177	0.529	0.874	2.3	1.28	-1.24 (inactive)	1.1	-0.0296
O=C1O[C@@H](c2ccccc2)[C@@H](c2ccccc2)N2[C@@H](c3ccc(OCCO)cc3)[C@]3(C(=O)Nc4ccc(C#CCCO)cc43)[C@@H](C(=O)O)[C@H]12	1.47	0.431	0.213	0.749	0.882	1.46	1.24	-1.75 (inactive)	1.9	0.102
